# Data published in PubChem BioAssay (NCATS).
# Records with an inconclusive call do not appear. Active and inactive are the calls of the source. Unless noted, calls come from the whole dose curve.
# Tested on: not listed separately
# Experiment: qHTS for Inhibitors of the Functional Ribonucleoprotein Complex (vRNP) of Lymphocytic Choriomeningitis Arenaviruses (LCMV): Viability assay - alamar blue signal for LCMV Primary Screen (AID 1347085; calls by dose curve; tested in HEK293 reporter line; note: nearly all actives have a fitted effect of over 80% in size)
# Conditions: alamar blue viability counter-screen, LCMV vRNP screen cells; series mostly up to 57.5 µM
# Potency is the fitted concentration of half-maximal effect.
row,SMILES,Potency
1,COc1cc2c(Oc3ccc4[nH]c(C)cc4c3F)ncnc2cc1OCCCN1CCCC1,inactive
2,C[C@@H](Oc1cc(-n2cnc3ccc(CN4CCN(C)CC4)cc32)sc1C(N)=O)c1ccccc1C(F)(F)F,inactive
3,CCCCN1CCC(CNC(=O)c2c3n(c4ccccc24)CCCO3)CC1,7.69 µM (active)
4,COc1cccc2nc(-c3cccs3)nc(NN3C(=O)C=C(C)C3=O)c12,6.11 µM (active)
5,Cc1nc(N)sc1-c1ccnc(Nc2ccc(N3CCOCC3)cc2)n1,13.7 µM (active)
6,Cn1cc(-c2[nH]c3cc(NC(=O)[C@H](N)C4CCCCC4)cc4c3c2C=NNC4=O)cn1,4.85 µM (active)
7,Nc1ccc([N+](=O)[O-])cc1O,inactive
8,O=C(O)c1ccc(O)c2ncc(N3CCOCC3)cc12,48.5 µM (active)
9,CCOc1cc(C=C2C(=O)N(c3ccccc3)N=C2C)cc(Cl)c1OCC(=O)OC,7.69 µM (active)
10,OCCn1cc(-c2ccc3c(c2)CCC3=NO)c(-c2ccncc2)n1,1.72 µM (active)
11,COC(=O)c1ccc2c(C(=Nc3ccc(N(C)C(=O)CN4CCN(C)CC4)cc3)c3ccccc3)c(O)[nH]c2c1,27.3 µM (active)
12,O=C(Nc1cc(C(F)(F)F)cc(C(F)(F)F)c1)c1cc(Cl)ccc1O,2.43 µM (active)
13,CC(C)(C)c1[nH]cnc1C=c1[nH]c(=O)c(=Cc2ccccc2)[nH]c1=O,0.0079 µM (active)
14,COc1cc2c(cc1OC)CN(CCc1ccc(NC(=O)c3cccc4c(=O)c5cccc(OC)c5[nH]c34)cc1)CC2,inactive
15,COc1cc2ncn(-c3cc(OCc4ccccc4C(F)(F)F)c(C(N)=O)s3)c2cc1OC,1.72 µM (active)
16,O=C(Nc1ccc(Oc2ccc(Cl)cc2)c(Cl)c1)c1cc(I)cc(I)c1O,inactive
17,CCc1cc(-c2n[nH]c(C)c2-c2ccc3c(c2)OCCO3)c(O)cc1O,6.85 µM (active)
18,CN(C)Cc1ccc(-c2nc3cccc4c3n2CCNC4=O)cc1,6.85 µM (active)
19,COc1ccc(-c2c(-c3ccc(O)cc3O)n[nH]c2C)cc1,inactive
20,COc1cc2nc(N3CCCN(C)CC3)nc(NC3CCN(Cc4ccccc4)CC3)c2cc1OC,21.7 µM (active)
21,Cc1cn2c(-c3cn[nH]c3)cnc2c(Nc2ccc(C(=O)N3CCNCC3)cc2F)n1,1.93 µM (active)
22,COc1cc2ncnc(Nc3ccc(F)c(Cl)c3)c2cc1NC(=O)C=CCN1CCCCC1,inactive
23,CCN1CCN(CC(=O)Nc2ccc(-c3cccc4c(=O)cc(N5CCOCC5)oc34)c3sc4ccccc4c23)CC1,1.22 µM (active)
24,c1ccc2c(CCNc3ccc(Nc4ccncc4)cc3)c[nH]c2c1,17.2 µM (active)
25,CN(C)C(=O)c1ccc(S(=O)(=O)c2ccc(NC(=O)[C@@](C)(O)C(F)(F)F)c(Cl)c2)cc1,inactive

# Molecular target: Nucleoprotein (Lymphocytic choriomeningitis virus (strain Armstrong)) (UniProt P09992)
# Sequence (P09992 whole entry, looked up): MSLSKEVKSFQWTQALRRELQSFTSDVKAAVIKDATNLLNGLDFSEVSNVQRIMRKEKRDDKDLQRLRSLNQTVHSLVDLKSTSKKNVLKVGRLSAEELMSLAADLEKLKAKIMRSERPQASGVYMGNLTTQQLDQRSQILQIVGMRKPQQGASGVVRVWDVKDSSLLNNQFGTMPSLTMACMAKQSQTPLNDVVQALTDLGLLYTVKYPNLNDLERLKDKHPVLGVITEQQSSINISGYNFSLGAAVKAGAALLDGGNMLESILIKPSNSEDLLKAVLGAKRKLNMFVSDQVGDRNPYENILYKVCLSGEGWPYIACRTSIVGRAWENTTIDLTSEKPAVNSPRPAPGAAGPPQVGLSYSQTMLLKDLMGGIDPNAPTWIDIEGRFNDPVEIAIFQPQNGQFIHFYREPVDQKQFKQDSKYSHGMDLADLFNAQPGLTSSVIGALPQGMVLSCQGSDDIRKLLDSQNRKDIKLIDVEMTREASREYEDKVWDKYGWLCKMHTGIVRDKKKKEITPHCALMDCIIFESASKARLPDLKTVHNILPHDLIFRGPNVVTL
# Experiment: qHTS for Inhibitors of the Functional Ribonucleoprotein Complex (vRNP) of Lymphocytic Choriomeningitis Arenaviruses (LCMV): LCMV Primary Screen - GLuc reporter signal (AID 1347086); note: nearly all actives have a fitted effect of over 70% in size
# Conditions: LCMV minigenome vRNP cell assay, Gaussia luciferase reporter; series mostly up to 57.5 µM
row,SMILES,Potency
1,COc1cc2c(Oc3ccc4[nH]c(C)cc4c3F)ncnc2cc1OCCCN1CCCC1,inactive
2,C[C@@H](Oc1cc(-n2cnc3ccc(CN4CCN(C)CC4)cc32)sc1C(N)=O)c1ccccc1C(F)(F)F,inactive
3,CCCCN1CCC(CNC(=O)c2c3n(c4ccccc24)CCCO3)CC1,4.32 µM (active)
4,Clc1ccc(C(c2ccc(Cl)cc2)n2cc[n+](CC(OCc3ccc(Cl)cc3Cl)c3ccc(Cl)cc3Cl)c2)cc1 (configuration not stated),15.3 µM (active)
5,COc1ccccc1[C@H](c1cccc2ccccc12)[C@@](C)(C#N)C(=O)N1CCC(c2cccc(C(F)(F)F)c2)CC1,inactive
6,COc1cccc2nc(-c3cccs3)nc(NN3C(=O)C=C(C)C3=O)c12,7.69 µM (active)
7,Cc1nc(N)sc1-c1ccnc(Nc2ccc(N3CCOCC3)cc2)n1,inactive
8,CCCS(=O)(=O)Nc1ccc(F)c(C(=O)c2c[nH]c3ncc(-c4ccc(Cl)cc4)cc23)c1F,inactive
9,Cn1cc(-c2[nH]c3cc(NC(=O)[C@H](N)C4CCCCC4)cc4c3c2C=NNC4=O)cn1,2.73 µM (active)
10,Nc1ccc([N+](=O)[O-])cc1O,inactive
11,c1ccc2c(-c3cnn4cc(-c5ccc(N6CCNCC6)cc5)cnc34)ccnc2c1,inactive
12,NC(=O)c1ccc(-c2nc(-c3ccc4c(c3)OCCO4)c(-c3ccccn3)[nH]2)cc1,inactive
13,OCCn1cc(-c2ccc3c(c2)CCC3=NO)c(-c2ccncc2)n1,7.69 µM (active)
14,COC(=O)c1ccc2c(C(=Nc3ccc(N(C)C(=O)CN4CCN(C)CC4)cc3)c3ccccc3)c(O)[nH]c2c1,inactive
15,CC(O)=C(C#N)C(=O)Nc1ccc(C(F)(F)F)cc1,19.3 µM (active)
16,Cc1cc2c(F)c(Oc3ncnn4cc(OC[C@@H](C)O)c(C)c34)ccc2[nH]1,13.7 µM (active)

row,SMILES,Potency
1,CC(C)(C)c1[nH]cnc1C=c1[nH]c(=O)c(=Cc2ccccc2)[nH]c1=O,0.0314 µM (active)
2,COc1cc2c(cc1OC)CN(CCc1ccc(NC(=O)c3cccc4c(=O)c5cccc(OC)c5[nH]c34)cc1)CC2,inactive
3,COc1cc2ncn(-c3cc(OCc4ccccc4C(F)(F)F)c(C(N)=O)s3)c2cc1OC,1.72 µM (active)
4,O=C(Nc1ccc(Oc2ccc(Cl)cc2)c(Cl)c1)c1cc(I)cc(I)c1O,inactive
5,CN[C@@H](C)C(=O)N[C@H]1CCCC[C@H]2CC[C@@H](C(=O)N[C@@H](c3ccccc3)c3cn(CCCCc4ccc(CCCCn5cc([C@@H](NC(=O)[C@@H]6CC[C@@H]7CCCC[C@H](NC(=O)[C@H](C)NC)C(=O)N76)c6ccccc6)nn5)cc4)nn3)N2C1=O,inactive
6,CO[C@@H]1[C@H](N(C)C(=O)c2ccccc2)C[C@H]2O[C@]1(C)n1c3ccccc3c3c4c(c5c6ccccc6n2c5c31)C(=O)NC4,inactive
7,Cc1ccc(N)cc1O,inactive
8,CN(C)Cc1ccc(-c2nc3cccc4c3n2CCNC4=O)cc1,inactive
9,COc1ccc(-c2c(-c3ccc(O)cc3O)n[nH]c2C)cc1,inactive
10,COc1cc2nc(N3CCCN(C)CC3)nc(NC3CCN(Cc4ccccc4)CC3)c2cc1OC,12.2 µM (active)
11,C=C[C@@H]1CN2CCC1C[C@@H]2[C@@H](O)c1ccnc2ccccc12 (some centres not stated),38.5 µM (active)
12,Cc1cn2c(-c3cn[nH]c3)cnc2c(Nc2ccc(C(=O)N3CCNCC3)cc2F)n1,2.73 µM (active)
13,COc1cc2ncnc(Nc3ccc(F)c(Cl)c3)c2cc1NC(=O)C=CCN1CCCCC1,inactive
14,COc1cc2nccc(Oc3ccc(NC(=O)C4(C(=O)Nc5ccc(F)cc5)CC4)cc3)c2cc1OC,inactive
15,CCN1CCN(CC(=O)Nc2ccc(-c3cccc4c(=O)cc(N5CCOCC5)oc34)c3sc4ccccc4c23)CC1,1.22 µM (active)
16,c1ccc2c(CCNc3ccc(Nc4ccncc4)cc3)c[nH]c2c1,21.7 µM (active)
